Screens: PubChem, National Center for Advancing Translational Sciences (NCATS)
Hits are enriched below; roughly 12% of the tested compounds scored in any of these assays.
Sfp inh – Sfp phosphopantetheinyl transferase inhibition; Biochemical Sfp PPTase activity, qHTS; Q9F4F7; Potency, µM, hits mostly inhibitors; hit rate 3.5% among 310,000; AID 1490;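 further: the enzyme is Sfp with the accession as filed and its product quenches rhodamine fluorescence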
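Fluorescence-quenching assay with 15 nM Sfp, 5 uM rhodamine-CoA and 12.5 uM BHQ-2-labelled ybbR peptide in pH 7.6 Hepes/MgCl2 buffer. Enzyme was pre-incubated with compound for 15 min at room temperature. Rate was taken from the 30-min fluorescence change (525/598 nm).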
BAZ2B inh – blocks human BAZ2B; Q9UIF8; AlphaScreen BAZ2B-H3K14Ac peptide displacement; Potency, µM (series often up to 114 µM), most hits filed as inhibitors; hit rate 4.4% among 360,000; AID 504333; further: nearly all actives have a fitted effect of over 60% in size
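AlphaScreen luminescence quantifies BAZ2B engagement of H3K14Ac peptide; the protein and biotinylated peptide are both at 50 nM final, buffer PBS pH 7.4 with 0.01% Tween-20, all steps at room temperature.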
HP1b chromo inh – blocks HP1-beta chromodomain binding to methylated histone tails. AlphaScreen HP1-beta / biotin-H3K9me3 peptide binding. Potency, µM (top dose mostly 114 µM), hits mostly inhibitors. hit rate 0.56% among 390,000. P83916; further: nearly all actives have a fitted effect of over 70% in size
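AlphaScreen: HP1-beta (50 nM) preformed 30 min with biotin-H3(1-18)K9me3 peptide (50 nM) in PBS pH 7.4, 0.01% Tween-20. Compound added for 30 min at RT, then streptavidin donor/nickel chelate acceptor beads (10 ug/mL) for 30 min.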
G9a inh – blocks human histone lysine methyltransferase G9a. G9a H3K9 monomethylation, AlphaScreen, 2 h. Q96KQ7. hit rate 8.8% among 350,000. Potency, µM (doses to about 102 µM), usual class: inhibitors; further: nearly all actives have a fitted effect of over 75% in size
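Step 1: enzyme (final 20 nM) with compound, 15 min RT. Step 2: substrate peptide 500 nM and SAM 20 uM, 2 h RT. Step 3: anti-H3K9me1 antibody and AlphaScreen beads, 10 min, then plate read.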
L3MBTL1 block – inhibitors of human L3MBTL1. Q9Y468. AlphaScreen L3MBTL1–H3K9me1 peptide binding. Potency, µM (titrated, usually from 57.1 µM), most hits filed as inhibitors. hit rate 0.66% among 230,000. AID 485360; further: nearly all actives have a fitted effect of over 60% in size
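AlphaScreen assay: L3MBTL1 (50 nM final) was preincubated 30 min at room temperature with biotinylated H3(1-15)K9me1 peptide (75 nM final), then 30 min with library compounds; streptavidin donor and nickel chelate acceptor beads (10 ug/mL final) added, 30 min dark.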
JMJD2A Tudor – blocks the human JMJD2A Tudor domain; Potency, µM (top dose mostly 114 µM), usual class: inhibitors; hit rate 4.4% among 390,000; AlphaScreen JMJD2A-Tudor / H3K4me3 peptide binding; AID 504339; further: nearly all actives have a fitted effect of over 50% in size
A number is an active result; 0 = inactive; ? = inconclusive; - = no result shown; [ ] = another dose, or the depositor's remark. The call rests on the fitted dose curve; in most records, active means well fitted curve in the direction sought with a large enough effect; inconclusive means small, poorly fitted or top-dose-only effect, or another doubt; inactive means no such curve, though single readings can be large; an effect the other way counts as inactive or inconclusive.

SMILES | Sfp inh | BAZ2B inh | HP1b chromo inh | G9a inh | L3MBTL1 block | JMJD2A Tudor
Fc1cccc(NCc2cn3ccccc3n2)c1 | 0 | ? | 0 | 0[12.7 µM] | 0 | 0
COCCN(CCOC)S(=O)(=O)c1ccc(C(=O)Nc2ccc([N+](=O)[O-])cc2OC)cc1 | 45µM | 0 | 0 | 0 | 0 | 0
O=C(O)c1ccc(C[n+]2c(-c3ccccc3)csc2Nc2ccccc2)cc1 | 0 | 39.8µM | ? | ? | 0 | ?
CCOc1ccc(NC(=O)CCS(=O)(=O)c2ccc3c(c2)n(C)c(=O)c(=O)n3C)cc1 | - | 0 | 0 | 0 | - | 0
Cn1c(N)cc(=O)[nH]c1=S | - | - | 0 | - | - | ?
Cc1cccc(N(CC(=O)NCCSCc2ccco2)S(=O)(=O)c2ccccc2)c1 | 56.2µM | ? | 0 | 0[12.7 µM] | 0 | ?
Cc1ccccc1CC1(CO)CCCN(C(=O)c2ccccc2Cl)C1 (configuration not stated) | 0 | 0 | 0 | 0[12.7 µM] | 0 | 0
O=C(CCC(=O)c1cccs1)OCc1nnc(-c2ccccc2)o1 | 0 | 0 | ? | 0[12.7 µM] | - | 50.1µM
Cc1ccc(S(=O)(=O)/N=C2/NC(=O)/C(=C\c3cc(Br)cc(Br)c3O)S2)cc1 | ? | 32µM | ? | 32µM | - | 50µM
CCN1CCN(C(=O)CCCCCn2c(=O)[nH]c3cc(C(=O)OC)ccc3c2=O)CC1 | 0 | 0 | 0 | ? | - | 0
Cc1ccc(-c2nn(CC(=O)NC3CCCC3)c3c2cnc2ccc(F)cc23)cc1C | - | 0 | 0 | 0 | - | 0
CC(C)OC(=O)c1cccnc1SCC(=O)Nc1ccc(C(F)(F)F)cc1Cl | - | 0 | 0 | 0 | - | 0
COc1ccc(/C=N/n2cnc3c([nH]c4ccccc43)c2=O)cc1COc1ccccn1 | ? | 56µM | - | 0 | - | -
C#CCOCCOCCOCCNc1nc(N2CCN(C(=O)[C@H]([C@@H](C)CC)n3cc(CCC(=O)O)nn3)CC2)nc(N2CCN(C(=O)[C@H](CCCCN)n3cc(CCC(=O)O)nn3)CC2)n1 | - | - | 0 | - | - | 0
COc1ccc(N2C(=O)C(CC(=O)Nc3ccccc3)N(CCC3=CCCCC3)C2=O)cc1 (configuration not stated) | - | 0 | 0 | 0 | - | 0
Fc1ccc(N/N=C/c2ccc(N3CCOCC3)cc2)c(F)c1 | 0 | ? | ? | 10µM | - | ?
COCCN1C(=O)c2oc3ccccc3c(=O)c2C1c1ccc(OC)c(OC)c1 (configuration not stated) | 0 | 0 | ? | 0 | 0 | 56.2µM
Cc1ccc(-n2ncc3c(N4CCC(Cc5ccccc5)CC4)ncnc32)cc1 | - | 0 | 0 | 0 | - | 0
COCCCn1c(SCc2nnc(-c3ccccc3)o2)nc2sc3c(c2c1=O)CCC3 | 0 | ? | 0 | 0 | 0 | 0
Cc1cccc(C)c1-n1nnnc1SCC(=O)N1CCNC1=O | - | 0 | 0 | 45µM | 0 | 0
Cc1nnc(NC(=O)c2sc3nc(-c4cccs4)cc(C(F)(F)F)c3c2N)s1 | 0 | 0 | 0 | 0 | 0 | 0
OCc1ccccc1NC(=S)Nc1cccnc1 | 0 | 0 | 0 | 0 | - | 0
O=C(NCc1ccc(F)cc1)c1cc2ccccc2o1 | 0 | 0 | 0 | 79µM | - | 0
CC(=O)c1cc(NC(=O)c2ccccc2)c(=O)oc1C | ? | 0 | ? | 32µM | - | 0
Nc1cccc2c(O)cc(S(=O)(=O)O)cc12 | - | - | 10µM | - | - | 10µM
SMILES | Sfp inh | BAZ2B inh | HP1b chromo inh | G9a inh | L3MBTL1 block | JMJD2A Tudor
NC1(C(=O)O)CCc2cc(P(=O)(O)O)ccc21 (configuration not stated) | 56µM | - | - | 0 | - | -
Cc1c(NC(=O)C(=O)/C=C(/O)c2ccccc2)c(=O)n(-c2ccccc2)n1C | 0 | 50µM | 0 | 8.9µM | 0 | 20µM
Cc1cc(C)c(C#N)c(N2CCCC2)n1 | 0 | 0 | 0 | 0 | 0 | 0
O=C(CSc1nnc(-c2ccccn2)n1Cc1ccco1)c1ccccc1 | 0 | ? | 0 | 39.8µM | 0 | ?
COc1ccc(C2(c3ccc(O)cc3O)CC(c3ccccc3Cl)NC(=S)N2)cc1 (configuration not stated) | 0 | 28.2µM | ? | ? | 0 | 50.1µM
COc1ccc(-c2csc(NC(=O)CN3C(=O)NC4(CCCC4)C3=O)n2)c(OC)c1 | - | 0 | 0 | 50µM | 0 | 0
O=C1/C(=C/c2ccc([N+](=O)[O-])cc2)C=C(c2ccccc2)N1c1ccccc1 | 0 | 0 | 0 | ? | 0 | 0
